Bioassay records as filed in PubChem BioAssay.
PAD4 inh: blocks human protein arginine deiminase 4 | inhibition, % at 6.36 µM | Q9UM07 | AID 485272 | recombinant PAD4, RCA probe fluorescence polarization | 330,000 compounds, 0.41% hits;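 active means percent inhibition above a cutoff equal to the mean of all tested compounds plus 3 SD, cut at about 15% in these data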;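 further: 0% = PAD4 with RCA probe and DMSO and 100% = probe without PAD4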
GSTO1 counter: GSTO1 inhibition, counter-screen for RBBP9 inhibitors; recombinant GSTO1, activity-based probe fluorescence polarization; inhibition, % at 5.96 µM; 300,000 compounds, 1.1% hits; AID 1974;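 active means inhibition above the campaign mean inhibition plus 3 SD, cut at about 35% in these data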;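 further: 0% = GSTO1-1 with DMSO and 100% = wells lacking GSTO1-1 enzyme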
Target sequence (P78417 whole entry, looked up): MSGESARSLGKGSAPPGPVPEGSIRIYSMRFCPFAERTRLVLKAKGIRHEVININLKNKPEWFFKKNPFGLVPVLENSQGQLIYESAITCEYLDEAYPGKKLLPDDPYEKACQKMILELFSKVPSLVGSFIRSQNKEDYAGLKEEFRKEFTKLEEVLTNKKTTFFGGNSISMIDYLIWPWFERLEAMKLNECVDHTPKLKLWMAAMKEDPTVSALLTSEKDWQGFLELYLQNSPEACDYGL
LYPLA2 counter: LYPLA2 (human) inhibition in PME1 counter-screen; 320,000 compounds, 0.38% hits; inhibition, % at 5.9 µM; recombinant LYPLA2, FP-Rh probe fluorescence polarization; AID 2177; O95372;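 active means inhibition above the screen-wide mean plus 3 SD, limit set per campaign, cut at about 26% in these data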;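 further: 0% = LYPLA2 with DMSO and 100% = wells lacking LYPLA2 enzyme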
Target sequence (O95372 whole entry, looked up): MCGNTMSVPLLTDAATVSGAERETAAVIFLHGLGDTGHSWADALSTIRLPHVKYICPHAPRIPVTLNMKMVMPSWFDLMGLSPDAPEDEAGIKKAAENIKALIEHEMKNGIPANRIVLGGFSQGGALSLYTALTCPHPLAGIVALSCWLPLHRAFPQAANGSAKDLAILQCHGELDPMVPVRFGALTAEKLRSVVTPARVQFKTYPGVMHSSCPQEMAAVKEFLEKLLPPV
Fam108B inh: Fam108B inhibition, counter-screen for RBBP9 inhibitors; AID 1947; inhibition, % at 9.51 µM; 300,000 compounds, 0.33% hits; recombinant Fam108B, FP-Rh probe fluorescence polarization;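 active means inhibition above the screen mean inhibition plus 3 SD, computed separately per campaign, cut at about 18% in these data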;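 further: inhibitors lower polarization as less probe binds the enzyme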
PME-1 inh: blocks human protein phosphatase methylesterase 1. 320,000 compounds, 0.53% hits. inhibition, % at 5.9 µM. AID 2130. recombinant PME-1, FP-Rh probe fluorescence polarization;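 active means inhibition above the campaign mean of all compounds plus 3 SD, cut at about 26% in these data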;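 further: competitive labeling of PME-1 active site by serine hydrolase directed probe; 0% = PME-1 with DMSO and 100% = wells lacking PME-1 enzyme; inhibitors block probe labeling so polarization falls and inhibition rises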
LYPLA1 counter: LYPLA1 (human) inhibition in PME1 counter-screen | 320,000 compounds, 0.16% hits | recombinant LYPLA1, FP-Rh probe fluorescence polarization | AID 2174 | inhibition, % at 5.9 µM;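 active means inhibition above the mean of all tested compounds plus 3 SD, set per campaign, cut at about 14% in these data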;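 further: inhibitors block serine hydrolase probe labeling of LYPLA1 so polarization falls; 0% = enzyme with DMSO and 100% = wells lacking LYPLA1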
Target sequence (O75608 whole entry, looked up): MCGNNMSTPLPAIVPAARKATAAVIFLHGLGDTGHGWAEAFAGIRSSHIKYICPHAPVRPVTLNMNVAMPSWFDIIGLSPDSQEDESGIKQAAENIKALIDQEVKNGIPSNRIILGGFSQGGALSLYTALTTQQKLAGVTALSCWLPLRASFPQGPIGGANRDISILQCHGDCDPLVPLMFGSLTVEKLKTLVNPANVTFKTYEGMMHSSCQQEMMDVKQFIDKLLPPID
LYPLA2 confirm: counter-screen for PME1 inhibitors: confirmation of human LYPLA2 inhibitors; shares compounds with LYPLA2 counter; recombinant LYPLA2, FP-Rh probe fluorescence polarization; inhibition, % at 5.9 µM; 1,100 compounds, 72% hits;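 active means mean inhibition across replicates above the hit cutoff set in the primary screen, cut at about 26% in these data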;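 further: blocked labeling of the enzyme by serine hydrolase FP-Rh probe lowers polarization; 0% = enzyme with DMSO and 100% = wells lacking LYPLA2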
LYPLA2 gel ABPP: LYPLA2 (human) inhibition, late stage results; shares compounds with LYPLA2 counter; rhLYPLA2 in mouse brain proteome, gel ABPP FP-Rh; inhibition, % at 20 µM; 150 compounds, 30% hits; AID 652029;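 active means inhibition of LYPLA2 enzyme probe labeling above about 50%, limit read from the data; inactive means inhibition below that limit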;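 further: loss of FP-Rh probe labeling of the LYPLA2 gel band measured as band density; 0% = DMSO only control band and 100% = blank gel background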
Active calls of the source: *; . = no result given. Most compounds without a hit are left out; they make up all but 1.8% or so of the library.

SMILES	PAD4 inh	GSTO1 counter	LYPLA2 counter	Fam108B inh	PME-1 inh	LYPLA1 counter	LYPLA2 confirm	others
COc1ccccc1Oc1ccc2c(c1)C(=O)N(c1cccc(O)c1)C2=O	0.1	2.6	51.2*	-3.5	-5.4	-8.7	50.8*	LYPLA2 gel ABPP=34.0
COc1ccc(S(=O)(=O)NC(C)C(=O)NCCN2CCOCC2)cc1Cl (centres undefined)	1.4	4.0	0.7	0.5	-1.7	1.0	.
O=C1CC(c2ccc(OCCCCCOc3ccc(C4CC(=O)NC4=O)cc3)cc2)C(=O)N1 (centres undefined)	-3.5	-2.4	39.9*	-1.6	-4.3	4.2	52.7*	LYPLA2 gel ABPP=32.0
CCOC(=O)C1CCN(C2=NC(=O)/C(=C/c3ccc(Cl)cc3)S2)CC1	6.1	4.2	31.1*	-1.5	4.4	3.9	34.7*
CC(=O)Nc1cccc(C(=O)OCC(=O)c2ccc(S(=O)(=O)N3CCCCC3)cc2)c1	-1.7	15.2	65.8*	2.4	-8.8	8.1	61.9*
CCN(CC(=O)NC1CCCC1)S(=O)(=O)c1ccc(F)cc1	2.6	-4.9	-2.3	7.3	-12.2	-4.3	.
NC(=O)NC(Cc1ccccc1)C(=O)NCCCSc1ccccc1 (centres undefined)	3.6	4.8	4.4	-0.4	-3.2	0.5	.
Cc1cc(C)c2c(n1)SCC(=O)N2CC(=O)Nc1ccc(Br)c(C)c1	-1.1	-4.3	55.9*	-3.0	1.3	-2.9	32.7*
CCOC(=O)c1ccc(NC(=S)N(CCN2CCCCCC2)Cc2cccs2)cc1	-2.7	-5.6	2.7	1.8	-6.3	2.0	.
CCCCCCCCCCCCN1[C@@H](CC(=O)O)c2cc(C(F)(F)F)ccc2S1(=O)=O	7.8	4.4	60.9*	-3.4	-0.3	11.3	59.8*	LYPLA2 gel ABPP=16.0
CC(OC(=O)Cn1cnc2c1c(=O)n(C)c(=O)n2C)C(=O)Nc1ccc(Cl)cc1 (centres undefined)	-8.6	-3.3	-5.1	2.1	0.1	2.8	.
CON=Cc1ccc(N2CCN(C(=O)c3cccc(C(F)(F)F)c3)CC2)c([N+](=O)[O-])c1	.	.	.	.	.	.	.	LYPLA2 gel ABPP=88.0*
Cc1ccc(-n2nnnc2CN2CCCCC2)cc1	-0.4	1.3	32.7*	0.0	2.6	3.9	1.4
CC1(OC(=O)CCc2ccccc2)C(=O)C=C2C=C(c3ccc(C#N)cc3)N(c3ccccc3)C=C2C1=O (centres undefined)	-10.5	21.1	-4.7	2.8	-3.7	-0.1	.
CN(C(=O)c1ccc(NC(=O)Cc2cccc(NC(=O)C3CCCN(C(=O)C4CCCCC4)C3)c2)cc1)C1CCCC1 (centres undefined)	-2.7	.	0.8	.	3.9	-1.3	.
Cc1cc(C)n2[nH]c(=O)c(N=Nc3cccc(Cl)c3)c2n1	-0.9	23.8	18.4	4.9	5.4	4.7	.
CCOC(=O)N1CCN(C(=O)c2cc3c(s2)-c2ccc(Cl)cc2S(=O)(=O)C3)CC1	-2.9	10.3	8.0	-2.7	0.9	-1.0	.
CCN1CCN(S(=O)(=O)c2ccc(Cl)c(C(=O)NCc3ccco3)c2)CC1	-3.6	8.3	-5.2	1.8	-1.7	-3.1	.
Cc1cccc(N2CCN(C(=O)Cc3ccc(-n4c(=O)[nH]c5ccsc5c4=O)cc3)CC2)c1C	-1.2	-0.1	66.5*	2.5	-11.6	-0.1	68.5*	LYPLA2 gel ABPP=56.0*
Cc1ccc(NC(=O)Cn2c([N+](=O)[O-])cnc2C)cc1	2.7	-0.5	12.1	1.6	-9.3	-1.6	.
CC(=O)O[C@H]1[C@@H](O)[C@H](O)[C@H](Oc2c(O)c(C)c3c4c2[C@@H](C)CC[C@@H]4[C@@H](C)C[C@H]3C=C(C)C)O[C@H]1C	1.4	.	.	.	.	.	.
Cc1ccc(NS(=O)(=O)c2ccc3c(c2)OCCCO3)cc1S(=O)(=O)N1CCOCC1	-1.3	.	-0.6	.	5.4	2.9	.
CCN(CC(=O)NCc1cccs1)C(=O)c1cc(S(=O)(=O)N2CCOCC2)ccc1C	0.0	-3.8	28.7*	2.1	4.3	-4.4	-1.9
COc1cccc(NC(=O)CN2C(=O)COc3ccc(Cl)cc32)c1	-3.5	-1.4	45.1*	2.1	1.3	2.3	46.5*
CCN(C(=O)c1ccc2c(c1)OCO2)C12CC3CC(CC(C3)C1)C2	2.4	.	.	.	.	.	.
SMILES	PAD4 inh	GSTO1 counter	LYPLA2 counter	Fam108B inh	PME-1 inh	LYPLA1 counter	LYPLA2 confirm	others
Cc1cccc(NC(=O)Cn2c([N+](=O)[O-])cnc2C)c1C	1.5	8.1	30.6*	-5.3	3.1	7.2	31.6*
Cc1ncc([N+](=O)[O-])n1CC(=O)Nc1ccc(F)cc1	2.6	2.5	32.9*	0.5	-2.4	-2.9	38.4*
Cc1ncc([N+](=O)[O-])n1CC(=O)Nc1ccccc1	-6.3	-1.1	32.0*	-5.8	-9.8	-0.7	38.0*
COc1cccc(NC(=O)CN2C(=O)CSc3ccc(S(=O)(=O)N4CCOCC4)cc32)c1	-0.9	3.4	49.2*	-2.3	3.4	0.4	45.3*
Cc1ccccc1/C=N/Nc1ccnc2cc(Cl)ccc12	-7.6	2.0	-5.5	3.6	11.2	-2.5	.
COc1ccc(OC)c2[nH]c(=O)c(CCNC(=O)C(C)C)cc12	0.3	3.2	2.1	-0.5	2.9	0.3	.
Cc1ccc(NCC(=O)Nc2cccc(S(=O)(=O)N(C)C)c2)cc1S(=O)(=O)N1CCCCCC1	-3.6	2.6	-7.1	-0.9	6.6	-5.3	.
COc1cccc(NC(=O)CN2C(=O)COc3ccc(S(=O)(=O)N4CCCCCC4)cc32)c1	-1.1	4.3	34.9*	0.2	-7.7	1.3	38.2*
CS(=O)(=O)c1cccc(NC(=O)C2CCCN2S(=O)(=O)c2ccc(F)cc2)c1 (centres undefined)	0.2	-1.5	-2.4	-2.4	-2.2	2.8	.
O=C(Nc1ccc(Nc2ccncc2)cc1)c1ccc(Nc2ccnc3ccc([N+](=O)[O-])cc23)cc1[N+](=O)[O-]	-2.6	22.6	27.4*	7.8	5.7	6.4	6.1
CC1CCN(C(=O)CCCC(=O)N2CCC(C)CC2)CC1	0.1	1.7	1.3	0.7	2.5	-1.2	.
CC(C)c1ccc(-c2cc(C(=O)N3CCOCC3)c3cc(Br)ccc3n2)cc1	2.7	7.1	2.5	-2.6	3.1	-0.2	.
COc1cc(C(=O)NC(=S)Nc2ccc(Cc3ccncc3)cc2)cc(OC)c1OC	-5.5	-7.2	25.8*	-11.2	-9.3	-0.5	16.6
Cc1ccc(OCCNC(=O)c2ccc(NC(=O)CC3SC(N4CCCC4)=NC3=O)cc2)cc1 (centres undefined)	4.1	10.8	45.0*	1.4	-1.8	0.4	40.3*
CC1(C)OC(=O)C=C[C@]2(C)[C@H]3CC[C@@]4(C)[C@H](C(=O)O)OC(=O)[C@H]5O[C@]54[C@]3(C)C(=O)C[C@@H]12	-1.6	.	0.2	.	7.3	1.8	.
O=[N+]([O-])c1ccc(Oc2ccc(F)cc2)c2ccncc12	-11.7	9.6	56.6*	-2.6	3.9	0.8	54.3*	LYPLA2 gel ABPP=12.0
CN(C(=O)c1ccc(NC(=O)Cc2ccc(NC(=O)C3CCCN(C(=O)C4CCCCC4)C3)cc2)cc1)C1CC1 (centres undefined)	-0.7	.	56.9*	.	3.4	8.3	50.9*	LYPLA2 gel ABPP=13.0
O=C(N/N=C/c1cc2c(cc1Cl)OCO2)c1ccc2c(c1)OCCO2	-0.3	-0.6	-4.3	0.6	-25.3	-1.9	.
